Assay results published in PubChem BioAssay AID449762 (Southern Research Specialized Biocontainment Screening …, 2010).
The campaign covered roughly 330,000 compounds. About 1,900 (0.58%) were called active. Another 4% or so got no clear call; they are omitted. The list is a sample of the results. Potency and affinity values are given separately. A number with no mark means an inactive call. Cut-off read from the data, not from the text of the source: inconclusive = inhibition above about 70% without an active follow-up result; inactive = below that.

Assay: M. tuberculosis growth inhibition, HTS (AID 449762);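 note: bacterial growth assessed after seven days of incubation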
Conditions: M. tuberculosis H37Rv growth inhibition, 7H9 media; at 25 µM; active compounds read high
In the case of `O=C(Cn1c(CO)nc2ccccc21)NC1CCCCCC1`, the inhibition is reported as -4.47%. In the case of `COCCN(C(=O)c1csnn1)C(C(=O)NC1CCCC1)c1ccccc1F` (stereo not given), the inhibition is reported as -6.7%. Work on `COc1cc(OC)nc(-n2ncc(OC)c(Br)c2=O)n1` yielded an inhibition of -1.81%. With `COC(=O)c1cnn(-c2nc(OC)cc(OC)n2)c1C` the inhibition was 5.96%. Molecule `CSc1ccc(CN2C(=O)NC3(CCCCCCC3)C2=O)cc1` has an inhibition of 3.48%. Molecule `COc1cc2c(cc1O)CCN(C(=O)CSc1nncn1C)[C@@H]2C` has an inhibition of -6.62%. With `O=C(NCc1cccc(Br)c1)C1CC(c2ccccc2C(F)(F)F)=NO1` (stereo not given) the inhibition was 1.36%. For `COC(=O)CCCCC1SCC(NC(=O)c2ccccc2)C1OC(C)=O` (stereo not given), the inhibition was 4.8%. `COC(=O)CCCCC1SCC(NC(=O)c2ccccc2)C1Cl` (stereo not given) gave an inhibition of -3.83%. In the case of `COC(=O)c1cc(C#N)c(N2CCN(C)CC2)nc1C`, the inhibition is reported as -0.25%. Work on `O=C(COc1ccccc1)NCC(=O)N1CCCCCC1` yielded an inhibition of -3.96%. Work on `CCn1cc([N+](=O)[O-])c(C(=O)N2N=C(c3ccc(O)c(OC)c3)CC2c2ccccc2O)n1` (stereo not given) yielded an inhibition of -14.8%. `CCn1cc(Cl)c(C(=O)N2N=C(c3ccc4ccccc4c3)CC2c2ccccc2O)n1` (stereo not given) gave an inhibition of 0.64%. Molecule `CC1CCN(C(=O)c2ncn(Cc3ccccc3)c2C(=O)N2CCC(C)CC2)CC1` has an inhibition of 5.23%. `COc1ccccc1NC(=O)c1ccc(S(=O)(=O)N(C)C)cc1` showed an inhibition of -13.6%. For `COc1ccccc1OCCNC(=O)c1ccc(S(=O)(=O)N(C)C)cc1`, the inhibition was -2.93%. Work on `CC(C)CC(=O)NC(=S)Nc1ccccc1F` yielded an inhibition of -4.61%. For `O=C(Nc1ccnc(-c2ccncc2)n1)c1ccc(Cl)cc1`, the inhibition was 11.3%. `CN(CCOc1ccc(Cl)cc1)C(=O)CN1C(=O)NC2(CCCCC2)C1=O` gave an inhibition of -0.72%. With `COc1ccc(OC)c(NC(=O)C2CCN(Cc3cnn(-c4ccccc4)c3-n3cccc3)CC2)c1` the inhibition was 61.3%. `COc1ccc(NC(=O)C2CCN(Cc3cnn(-c4ccccc4)c3-n3cccc3)CC2)cc1OC` showed an inhibition of -3.38%. `c1ccc(Nc2nc(N3CCCC3)nc(N3CCCC3)n2)cc1` gave an inhibition of 17.2%. `c1ccc(Nc2nc(N3CCCCC3)nc(N3CCCCC3)n2)cc1` showed an inhibition of 4.61%. `O=C(CSc1nc2ccccc2o1)N1CCOCC1` showed an inhibition of -2.89%. In the case of `Cc1c(NC(=O)C(c2ccccc2)c2ccccc2)cccc1C(=O)O`, the inhibition is reported as 0.47%. Molecule `O=C(NC1CCCC1)C(c1ccc(F)cc1)N(Cc1ccc(F)cc1)C(=O)CCl` (stereo not given) has an inhibition of 0.54%. For `CCOC(=O)c1c(CC(C)C)csc1NC(C)=O`, the inhibition was -1.62%. For `CCOC(=O)c1c(CC(C)C)csc1NC(=O)C(C)C`, the inhibition was 1.18%. `Cc1cccc(NC(=O)c2ccc(S(=O)(=O)N3CCCCC3C)cc2)n1` (stereo not given) showed an inhibition of 8.6%. With `O=c1[nH]c2ccccc2nc1/C=C(\O)C1CC1` the inhibition was -0.58%. `O=C(C1CCN(S(=O)(=O)c2cccc3cccnc23)CC1)N1CCN(C2CCCC2)CC1` gave an inhibition of -2.61%. For `c1cc(CNC2C3CC4CC(C3)CC2C4)ccn1` (stereo not given), the inhibition was 10.3%. With `CC(NCc1ccc(N(C)C)cc1)C1CC2CCC1C2` (stereo not given) the inhibition was 0.02%. Work on `CNC(=O)c1ccc(NC(=O)Nc2ccccc2)cc1` yielded an inhibition of -1.42%. In the case of `Cc1occc1-c1nnc(SCC(=O)Nc2ccccn2)o1`, the inhibition is reported as 36.7%. In the case of `Cc1occc1-c1nnc(SCC(=O)NCCc2ccccc2)n1Cc1ccccc1`, the inhibition is reported as 1.99%. In the case of `CC(C)(C)c1ccc(-c2nnc(SCC(=O)NC3CCS(=O)(=O)C3)n2N)cc1` (stereo not given), the inhibition is reported as 1.59%. Work on `COc1cc(CC(=O)OCC(=O)Nc2ccc3c(c2)OCO3)cc(OC)c1OC` yielded an inhibition of 0.09%. Molecule `COc1ccc(C2=NOC(Cn3nc(C(=O)O)cc3-c3ccccc3)C2)cc1` (stereo not given) has an inhibition of -10.9%. In the case of `O=C(Cn1ccc2ccccc2c1=O)NCCC(=O)N1CCN(c2ccccc2)CC1`, the inhibition is reported as 2.9%. With `O=C(CSc1nc(=O)n(CCCN2CCOCC2)c2c1CCCC2)Nc1ccc(F)cc1` the inhibition was -5.62%. With `Cc1cccc(C)c1NC(=O)N1CCCCCCC1` the inhibition was -5.98%. In the case of `C#CCOCCOCCOCCNc1nc(N2CCN(C(=O)CCCCCCCCCCNC(=O)[C@H](CCCCN)n3cc(CCCC(=O)O)nn3)CC2)nc(N2CCN(C(=O)CCCCCCCCCCNC(=O)[C@H](CCCCN)n3cc(CCCC(=O)O)nn3)CC2)n1`, the inhibition is reported as -1.93%. With `C#CCOCCOCCOCCNc1nc(N2CCN(C(=O)CCCCCCCCCCNC(=O)[C@H](CCCCN)n3cc(CCO)nn3)CC2)nc(N2CCN(C(=O)CCCCCCCCCCNC(=O)[C@H](CCCCN)n3cc(CCCC(=O)O)nn3)CC2)n1` the inhibition was 24.8%. With `CC(C)CNC(=O)COC(=O)C1c2ccccc2Oc2ccccc21` the inhibition was 9.4%. With `N#CCC(=O)Nc1ccc(C(=O)OCC(=O)c2ccc3c(c2)OCCO3)cc1` the inhibition was -4.26%. Work on `CCC(C(=O)Nc1ccc(OC)c(Cl)c1)c1ccccc1` (stereo not given) yielded an inhibition of -3.28%. Molecule `O=C(CSc1ccc(-c2cccnc2)nn1)Nc1ccc(Br)cc1` has an inhibition of -0.4%. For `Cc1nonc1OCCNCCNc1ccc([N+](=O)[O-])cc1Cl`, the inhibition was 10.9%. For `COc1ccccc1NC(=O)CN1CCN(CC(=O)Nc2ccc(OC)c(OC)c2)CC1`, the inhibition was -1.32%. With `COc1ccc(NC(=O)CN2CCN(CC(=O)Nc3ccc4c(c3)OCO4)CC2)cc1` the inhibition was -4.59%. `CCOC(=O)c1c(C=O)c2ccccc2n1Cc1ccccc1F` gave an inhibition of 0.55%. In the case of `N#CC1=C(N)Oc2n[nH]c(-c3cccs3)c2C1c1ccccc1C(=O)O` (stereo not given), the inhibition is reported as -1.81%. Work on `CCN(CC)C(=O)CC(c1ccc(OC)cc1)c1c(O)cc(OC)cc1OC` (stereo not given) yielded an inhibition of -3.84%. Molecule `CCN(C(=O)COC(=O)c1[nH]c(=O)[nH]c(=O)c1N)c1ccccc1` has an inhibition of -1.59%. With `C(=N\Nc1nc(Nc2ccccc2)nc(Nc2ccccc2)n1)/c1cccnc1` the inhibition was 11.1%. `C(=N\Nc1nc(Nc2ccccc2)nc(Nc2ccccc2)n1)/c1ccncc1` gave an inhibition of 0.63%. In the case of `CC(=O)c1c(O)cc(C)n(-c2ccc(F)cc2)c1=O`, the inhibition is reported as -1.89%. `Cc1ccccc1NC(=S)N1CCCC(c2nc3ccccc3[nH]2)C1` (stereo not given) showed an inhibition of 0%. In the case of `Cc1[nH][nH]c(=O)c1N=Nc1ccccc1Cl`, the inhibition is reported as -0.87%. Molecule `Cc1[nH]n(S(=O)(=O)c2ccccc2)c(=O)c1N=Nc1cccc(Cl)c1` has an inhibition of 0.21%. In the case of `COc1cccc(CNC(=O)Cn2ccc([N+](=O)[O-])n2)c1`, the inhibition is reported as -0.85%. `CCC(=O)Nc1ccc2c(c1)nc(CCNC(=O)c1ccco1)n2C` showed an inhibition of 2.89%. Molecule `CS(=O)(=O)c1ccc2nc(NC(=O)c3ccc(NS(=O)(=O)c4ccc(F)c(F)c4)cc3)sc2c1` has an inhibition of -0.5%. `CS(=O)(=O)c1ccc2nc(NC(=O)c3cccc(NS(=O)(=O)c4ccc(F)c(F)c4)c3)sc2c1` showed an inhibition of 60.6%. Molecule `CCN(CC)S(=O)(=O)c1ccc(N2CCOCC2)c(NS(=O)(=O)c2ccc(C(C)C)cc2)c1` has an inhibition of -4.72%. For `Cc1ccc([C@@H]2CC=C(C(=O)O)[C@H](c3ccc(F)cc3)N2S(=O)(=O)c2ccccc2C)cc1`, the inhibition was 0.59%. In the case of `O=C1CCCC(=O)N1c1ccc(F)cc1`, the inhibition is reported as -3.22%. `CCCCN1C(=O)c2ccc(C(=O)Nc3cccnc3)cc2C1=O` gave an inhibition of 48.5%. Molecule `CC1=C(/C=C/C(C)=C/C=C/C(C)=C\C(=O)O)C(C)(C)CCC1` has an inhibition of 69.3%. `CC1=C(/C=C/C(C)=C/C=C/C(C)=C/C(=O)O)C(C)(C)CCC1` showed an inhibition of 26.5%. `O=c1cc(C23CC4CC(CC(C4)C2)C3)[nH][nH]1` showed an inhibition of 4.36%. `N#Cc1ccc(C23CC4CC(CC(C4)C2)C3)[nH]c1=O` showed an inhibition of 12.1%. `Cc1cnc(CN(C)C(=O)CC2C(=O)NCCN2CCCc2ccccc2)[nH]1` (stereo not given) gave an inhibition of -8.51%. `Cc1nn(C(C)C(=O)NCc2ccccc2F)c(=O)c2nn(-c3ccccc3)c(C)c12` (stereo not given) showed an inhibition of 0.01%. With `CCN1C(=O)[C@H]2[C@@H](c3ccc(-c4ccc(Cl)c(Cl)c4)cc3)N[C@@](Cc3ccccc3)(C(=O)OC)[C@H]2C1=O` the inhibition was 4.89%. With `Cc1ccccc1N1CCN(CC(=O)Nc2nccs2)CC1` the inhibition was 6.57%. For `COc1ccccc1N1CCN(CC(=O)Nc2nccs2)CC1`, the inhibition was 6.27%. `O=C(CC(=O)NC1CCCCC1)N/N=C/c1ccccc1F` gave an inhibition of 7.41%. `CCOC(=O)CNC(=O)c1cnc(Nc2ccccc2OC)c2ccccc12` showed an inhibition of 2.72%. `O=C(O)Cc1c(-c2ccccc2Cl)c2cc(Br)ccc2[nH]c1=O` showed an inhibition of 0.9%. `O=C(NNc1nc(-c2ccc(F)cc2)cs1)c1ccccc1` gave an inhibition of 1.95%. With `N#Cc1ccc(-c2csc(NNC(=O)c3ccccc3)n2)cc1` the inhibition was 1.66%. For `Cc1cc(C)c(C#N)c(SCCS(=O)(=O)c2ccc(C(C)(C)C)cc2)n1`, the inhibition was 1.43%. For `CCC(=O)CCC(=O)c1ccc2ccccc2c1`, the inhibition was 9.13%. Work on `O=C1C=C(O)c2c(O)cccc2C1=O` yielded an inhibition of -6.54%. `COc1cccc2c1C(=O)C=C(C)C2=O` gave an inhibition of -8.66%. With `CC(=O)NC12CC3CC(C1)CC(C(=O)Nc1c(C)n(C)n(-c4ccccc4)c1=O)(C3)C2` the inhibition was -13%. For `COc1ccc(NC(=O)CSc2nnnn2-c2ccc(F)cc2)cc1`, the inhibition was -7.12%. Molecule `C[C@@]12C(=O)N(CCO)CC(=O)N1[C@H](/C=C/c1ccccc1)[C@@H]1C(=O)N(c3ccccc3)C(=O)[C@@H]12` has an inhibition of -1.57%.
